For 6 compounds, inhibition results are on record in ChEMBL document CHEMBL1961873, “Compounds: GSK PKIS; Assays: Nanosyn kinase panel” (2012).

In test [1] the target is Tyrosine-protein kinase Fer (Homo sapiens) (UniProt P16591). The settings on record: at 1 µM.
The target in test [2] is Tyrosine-protein kinase Fes/Fps (Homo sapiens) (UniProt P07332). The settings on record: at 0.1 µM.
The target is the same in test [3]. The note with it: at 1 µM.
For test [4], the target named is Fibroblast growth factor receptor 1 (Homo sapiens) (UniProt P11362). The note with it: at 0.1 µM.
Sequence of Fibroblast growth factor receptor 1 (Homo sapiens) (P11362 22-822 limits assumed): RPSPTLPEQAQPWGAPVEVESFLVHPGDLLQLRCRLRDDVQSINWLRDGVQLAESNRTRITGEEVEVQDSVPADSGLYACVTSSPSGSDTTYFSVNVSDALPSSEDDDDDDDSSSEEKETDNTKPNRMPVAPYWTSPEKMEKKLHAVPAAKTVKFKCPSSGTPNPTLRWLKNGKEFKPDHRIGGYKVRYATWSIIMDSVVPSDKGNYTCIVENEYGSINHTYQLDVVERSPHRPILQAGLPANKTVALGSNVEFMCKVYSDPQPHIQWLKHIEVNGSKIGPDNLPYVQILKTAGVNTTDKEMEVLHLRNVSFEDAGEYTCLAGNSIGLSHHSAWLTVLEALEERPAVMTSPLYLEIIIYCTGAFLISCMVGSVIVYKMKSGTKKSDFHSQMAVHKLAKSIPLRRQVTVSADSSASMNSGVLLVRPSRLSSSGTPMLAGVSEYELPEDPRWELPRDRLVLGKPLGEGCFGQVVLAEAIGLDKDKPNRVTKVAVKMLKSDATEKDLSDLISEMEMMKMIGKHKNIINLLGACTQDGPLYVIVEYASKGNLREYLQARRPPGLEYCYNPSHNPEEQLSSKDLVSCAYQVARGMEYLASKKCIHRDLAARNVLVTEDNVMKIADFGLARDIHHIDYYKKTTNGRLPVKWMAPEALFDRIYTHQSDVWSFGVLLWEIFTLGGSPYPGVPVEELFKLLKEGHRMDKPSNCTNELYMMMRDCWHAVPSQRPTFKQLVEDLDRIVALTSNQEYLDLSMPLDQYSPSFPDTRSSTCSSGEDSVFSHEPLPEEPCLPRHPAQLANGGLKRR
For test [5] the target is unchanged. The note with it: at 1 µM.
Test [6] has as its target Fibroblast growth factor receptor 2 (Homo sapiens) (UniProt P21802). The settings on record: at 0.1 µM.
The target is the same in test [7]. The note with it: at 1 µM.
The target in test [8] is Fibroblast growth factor receptor 3 (Homo sapiens) (UniProt P22607). The note with it: at 0.1 µM.
Sequence of Fibroblast growth factor receptor 3 (Homo sapiens) (P22607 23-806 limits assumed): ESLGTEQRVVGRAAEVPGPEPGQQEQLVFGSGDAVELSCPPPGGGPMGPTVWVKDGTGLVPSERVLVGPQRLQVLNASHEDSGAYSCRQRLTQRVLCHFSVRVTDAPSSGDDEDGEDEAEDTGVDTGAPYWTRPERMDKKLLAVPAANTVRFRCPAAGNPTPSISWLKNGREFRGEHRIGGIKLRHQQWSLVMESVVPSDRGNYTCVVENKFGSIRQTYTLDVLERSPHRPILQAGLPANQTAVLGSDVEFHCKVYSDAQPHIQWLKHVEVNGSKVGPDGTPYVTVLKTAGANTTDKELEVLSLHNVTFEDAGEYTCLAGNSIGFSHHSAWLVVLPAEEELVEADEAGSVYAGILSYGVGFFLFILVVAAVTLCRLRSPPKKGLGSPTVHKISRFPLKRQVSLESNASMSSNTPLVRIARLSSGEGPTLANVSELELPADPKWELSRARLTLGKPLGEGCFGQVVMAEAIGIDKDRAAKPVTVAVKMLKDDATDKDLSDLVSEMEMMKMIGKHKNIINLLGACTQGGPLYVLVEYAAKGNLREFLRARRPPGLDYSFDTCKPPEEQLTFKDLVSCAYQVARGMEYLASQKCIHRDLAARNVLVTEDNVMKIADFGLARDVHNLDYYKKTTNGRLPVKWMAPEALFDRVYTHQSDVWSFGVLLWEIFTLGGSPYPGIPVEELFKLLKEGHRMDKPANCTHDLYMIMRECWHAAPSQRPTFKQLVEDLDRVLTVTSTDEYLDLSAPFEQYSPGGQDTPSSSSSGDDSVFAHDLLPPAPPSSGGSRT
The target is the same in test [9]. The note with it: at 1 µM.
Test [10] has as its target Fibroblast growth factor receptor 4 (Homo sapiens) (UniProt P22455). The settings on record: at 0.1 µM.
For test [11] the target is unchanged. The note with it: at 1 µM.
For test [12], the target named is Tyrosine-protein kinase Fgr (Homo sapiens) (UniProt P09769). The note with it: at 0.1 µM.
Test [13] has the same target. The settings on record: at 1 µM.
Test [14] has as its target Vascular endothelial growth factor receptor 1 (Homo sapiens) (UniProt P17948). The note with it: at 0.1 µM.
The target is the same in test [15]. The settings on record: at 1 µM.
The target in test [16] is Receptor-type tyrosine-protein kinase FLT3 (Homo sapiens) (UniProt P36888). The note with it: at 0.1 µM.
For test [17] the target is unchanged. The note with it: at 1 µM.
Test [18] has as its system T1, Receptor-type tyrosine-protein kinase FLT3 (Homo sapiens), P36888 [D835Y].
T1 sequence (whole entry): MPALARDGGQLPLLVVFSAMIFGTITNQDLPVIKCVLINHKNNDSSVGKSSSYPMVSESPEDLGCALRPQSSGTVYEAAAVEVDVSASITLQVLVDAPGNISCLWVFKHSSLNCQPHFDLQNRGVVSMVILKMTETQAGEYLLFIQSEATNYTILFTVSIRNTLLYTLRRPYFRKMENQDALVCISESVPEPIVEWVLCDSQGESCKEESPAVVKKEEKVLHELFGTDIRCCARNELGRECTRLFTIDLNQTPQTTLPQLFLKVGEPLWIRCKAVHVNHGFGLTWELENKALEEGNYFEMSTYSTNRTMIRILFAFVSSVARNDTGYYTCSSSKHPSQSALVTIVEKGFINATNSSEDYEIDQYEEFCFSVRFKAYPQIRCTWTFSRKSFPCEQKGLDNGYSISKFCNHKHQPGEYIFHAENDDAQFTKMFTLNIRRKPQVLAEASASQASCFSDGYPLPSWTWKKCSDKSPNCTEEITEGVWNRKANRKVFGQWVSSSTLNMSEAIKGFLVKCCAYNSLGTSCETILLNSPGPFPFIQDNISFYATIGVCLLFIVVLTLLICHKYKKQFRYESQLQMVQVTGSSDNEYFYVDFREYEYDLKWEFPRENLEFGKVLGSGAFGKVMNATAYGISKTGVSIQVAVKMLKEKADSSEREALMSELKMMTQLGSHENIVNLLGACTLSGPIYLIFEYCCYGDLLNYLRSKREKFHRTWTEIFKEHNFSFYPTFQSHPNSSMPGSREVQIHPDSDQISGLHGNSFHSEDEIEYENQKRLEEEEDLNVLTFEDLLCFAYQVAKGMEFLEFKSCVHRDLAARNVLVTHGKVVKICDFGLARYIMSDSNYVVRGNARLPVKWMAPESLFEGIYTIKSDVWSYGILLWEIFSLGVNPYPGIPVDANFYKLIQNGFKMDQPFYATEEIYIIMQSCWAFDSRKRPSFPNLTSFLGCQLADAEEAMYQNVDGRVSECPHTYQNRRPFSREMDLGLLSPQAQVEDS
The note with it: at 0.1 µM.

For test [19], the target named is Non-receptor tyrosine-protein kinase TYK2 (Homo sapiens) (UniProt P29597). The settings on record: at 1 µM.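 Also: values are mean percent inhibition of TYK2 kinase.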
Test [20] addresses T2, Tyrosine-protein kinase receptor TYRO3 (Homo sapiens) (UniProt Q06418).
T2 sequence (whole entry): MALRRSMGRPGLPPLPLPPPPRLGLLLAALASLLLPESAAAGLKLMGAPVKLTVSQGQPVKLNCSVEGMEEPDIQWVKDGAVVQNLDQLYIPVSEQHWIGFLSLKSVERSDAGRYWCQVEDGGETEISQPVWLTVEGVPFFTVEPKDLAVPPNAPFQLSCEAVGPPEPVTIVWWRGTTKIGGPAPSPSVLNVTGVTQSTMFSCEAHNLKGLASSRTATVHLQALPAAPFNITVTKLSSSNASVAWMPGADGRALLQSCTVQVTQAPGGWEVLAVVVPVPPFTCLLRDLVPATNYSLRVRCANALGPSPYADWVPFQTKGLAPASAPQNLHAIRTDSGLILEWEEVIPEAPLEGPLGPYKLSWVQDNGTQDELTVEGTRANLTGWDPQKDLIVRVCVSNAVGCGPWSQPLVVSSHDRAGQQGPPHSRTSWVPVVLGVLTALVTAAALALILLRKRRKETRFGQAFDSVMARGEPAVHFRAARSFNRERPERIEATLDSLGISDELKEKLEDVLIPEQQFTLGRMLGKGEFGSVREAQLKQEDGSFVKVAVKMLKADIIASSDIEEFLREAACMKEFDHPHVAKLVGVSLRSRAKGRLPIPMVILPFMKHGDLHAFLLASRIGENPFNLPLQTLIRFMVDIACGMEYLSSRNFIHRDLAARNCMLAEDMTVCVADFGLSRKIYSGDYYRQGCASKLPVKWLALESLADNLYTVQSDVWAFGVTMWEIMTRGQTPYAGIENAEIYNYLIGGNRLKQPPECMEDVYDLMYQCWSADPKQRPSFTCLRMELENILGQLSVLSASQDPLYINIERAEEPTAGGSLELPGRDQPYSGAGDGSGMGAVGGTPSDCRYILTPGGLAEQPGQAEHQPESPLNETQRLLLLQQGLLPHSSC
The settings on record: at 0.1 µM.

Sequence of Fibroblast growth factor receptor 4 (Homo sapiens) (P22455 22-802 limits assumed): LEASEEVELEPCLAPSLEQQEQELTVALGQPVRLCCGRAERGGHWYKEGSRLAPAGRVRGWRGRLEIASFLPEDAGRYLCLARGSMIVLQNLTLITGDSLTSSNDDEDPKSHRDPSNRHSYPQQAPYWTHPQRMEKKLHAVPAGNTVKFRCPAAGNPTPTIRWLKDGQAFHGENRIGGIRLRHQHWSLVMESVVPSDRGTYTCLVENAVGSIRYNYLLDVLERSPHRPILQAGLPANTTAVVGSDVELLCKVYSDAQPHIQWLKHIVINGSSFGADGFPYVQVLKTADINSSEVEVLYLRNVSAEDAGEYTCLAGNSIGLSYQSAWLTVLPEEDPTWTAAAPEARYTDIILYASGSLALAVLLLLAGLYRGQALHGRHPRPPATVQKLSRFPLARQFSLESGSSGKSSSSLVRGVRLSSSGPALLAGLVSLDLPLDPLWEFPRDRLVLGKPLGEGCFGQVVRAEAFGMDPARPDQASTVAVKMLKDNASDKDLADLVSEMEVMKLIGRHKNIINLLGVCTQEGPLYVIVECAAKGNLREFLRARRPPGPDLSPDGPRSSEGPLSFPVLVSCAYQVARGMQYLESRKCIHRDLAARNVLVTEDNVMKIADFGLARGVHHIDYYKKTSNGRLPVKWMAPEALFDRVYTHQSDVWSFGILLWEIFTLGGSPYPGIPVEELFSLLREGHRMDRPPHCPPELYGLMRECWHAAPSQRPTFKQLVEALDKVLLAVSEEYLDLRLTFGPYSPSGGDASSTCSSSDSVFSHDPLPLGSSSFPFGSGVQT
Sequence of Fibroblast growth factor receptor 2 (Homo sapiens) (P21802 22-821 limits assumed): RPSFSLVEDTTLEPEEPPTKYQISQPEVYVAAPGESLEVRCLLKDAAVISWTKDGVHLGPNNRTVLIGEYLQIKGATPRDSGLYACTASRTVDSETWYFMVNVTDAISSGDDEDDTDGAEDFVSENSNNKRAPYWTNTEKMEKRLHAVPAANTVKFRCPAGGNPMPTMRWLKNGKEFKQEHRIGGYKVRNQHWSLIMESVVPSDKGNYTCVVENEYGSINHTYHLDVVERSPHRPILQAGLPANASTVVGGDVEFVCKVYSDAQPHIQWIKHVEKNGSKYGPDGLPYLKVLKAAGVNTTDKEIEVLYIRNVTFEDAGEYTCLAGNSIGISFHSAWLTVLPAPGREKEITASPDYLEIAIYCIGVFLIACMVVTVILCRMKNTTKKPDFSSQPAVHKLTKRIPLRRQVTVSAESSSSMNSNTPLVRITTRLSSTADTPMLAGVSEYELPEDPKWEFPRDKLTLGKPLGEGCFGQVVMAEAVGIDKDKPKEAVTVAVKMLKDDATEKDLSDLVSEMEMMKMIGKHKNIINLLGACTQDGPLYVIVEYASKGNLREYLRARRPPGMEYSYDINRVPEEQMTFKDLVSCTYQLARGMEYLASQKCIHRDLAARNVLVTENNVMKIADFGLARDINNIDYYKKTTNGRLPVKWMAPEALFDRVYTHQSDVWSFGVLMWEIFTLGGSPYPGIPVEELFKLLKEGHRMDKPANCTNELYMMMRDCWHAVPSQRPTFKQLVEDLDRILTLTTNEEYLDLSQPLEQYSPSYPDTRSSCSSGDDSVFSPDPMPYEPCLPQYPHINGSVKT
Sequence of Tyrosine-protein kinase Fes/Fps (Homo sapiens) (P07332 whole entry): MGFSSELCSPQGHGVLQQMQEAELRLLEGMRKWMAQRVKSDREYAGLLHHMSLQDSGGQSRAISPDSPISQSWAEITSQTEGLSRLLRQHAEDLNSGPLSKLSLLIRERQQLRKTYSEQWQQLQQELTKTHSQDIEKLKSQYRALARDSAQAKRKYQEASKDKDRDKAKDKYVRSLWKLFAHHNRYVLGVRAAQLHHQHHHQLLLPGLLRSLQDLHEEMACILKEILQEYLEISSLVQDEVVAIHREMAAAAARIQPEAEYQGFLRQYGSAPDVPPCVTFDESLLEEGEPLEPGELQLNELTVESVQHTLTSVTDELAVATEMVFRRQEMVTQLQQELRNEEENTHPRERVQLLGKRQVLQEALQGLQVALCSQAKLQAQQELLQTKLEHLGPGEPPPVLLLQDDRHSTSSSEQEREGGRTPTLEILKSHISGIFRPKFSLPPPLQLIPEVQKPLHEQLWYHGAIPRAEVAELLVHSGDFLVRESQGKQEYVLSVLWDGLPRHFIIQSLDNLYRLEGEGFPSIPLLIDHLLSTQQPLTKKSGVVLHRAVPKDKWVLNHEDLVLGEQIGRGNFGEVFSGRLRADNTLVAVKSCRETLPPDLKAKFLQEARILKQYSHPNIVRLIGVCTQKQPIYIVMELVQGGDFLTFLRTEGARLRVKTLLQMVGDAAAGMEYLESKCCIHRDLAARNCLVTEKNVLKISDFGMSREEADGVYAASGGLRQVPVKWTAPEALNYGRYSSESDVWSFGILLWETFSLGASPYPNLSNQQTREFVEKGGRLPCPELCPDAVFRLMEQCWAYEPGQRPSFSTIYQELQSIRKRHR
Sequence of Tyrosine-protein kinase Fer (Homo sapiens) (P16591 whole entry, looked up): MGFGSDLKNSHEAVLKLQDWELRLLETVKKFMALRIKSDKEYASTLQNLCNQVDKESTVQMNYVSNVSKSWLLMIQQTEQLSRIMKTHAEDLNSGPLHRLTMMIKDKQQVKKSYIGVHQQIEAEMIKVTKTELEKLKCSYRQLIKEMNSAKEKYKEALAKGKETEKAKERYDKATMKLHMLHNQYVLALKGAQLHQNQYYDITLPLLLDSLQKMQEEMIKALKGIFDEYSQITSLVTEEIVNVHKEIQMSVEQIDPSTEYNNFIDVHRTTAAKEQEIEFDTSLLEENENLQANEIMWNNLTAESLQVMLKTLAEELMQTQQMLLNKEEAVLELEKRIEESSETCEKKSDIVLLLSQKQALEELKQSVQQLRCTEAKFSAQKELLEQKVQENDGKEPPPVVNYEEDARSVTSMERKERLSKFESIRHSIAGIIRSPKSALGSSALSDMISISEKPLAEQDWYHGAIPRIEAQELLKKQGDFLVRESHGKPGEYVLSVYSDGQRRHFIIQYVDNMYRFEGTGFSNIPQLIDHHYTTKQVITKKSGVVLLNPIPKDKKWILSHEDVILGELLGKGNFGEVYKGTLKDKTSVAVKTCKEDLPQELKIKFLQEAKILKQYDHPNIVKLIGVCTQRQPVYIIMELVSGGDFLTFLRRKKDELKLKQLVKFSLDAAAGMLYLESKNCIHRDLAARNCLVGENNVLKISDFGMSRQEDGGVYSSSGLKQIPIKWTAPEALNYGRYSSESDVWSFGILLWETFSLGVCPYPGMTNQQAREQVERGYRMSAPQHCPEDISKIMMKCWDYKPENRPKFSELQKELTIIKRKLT

By inhibition is commonly meant the change of the read-out against control, counted positive when it falls. In the case of `Cc1ccc(C(=O)NC2CC2)cc1-c1ccc2[nH]ncc2c1`, the inhibition in test [1] is 0.05%; in [2] it was -3.18%; in test [3], -3.34%; in [4], -0.69%; in [5] it was -5.16%; in test [6] it was -3.95%. Besides, the inhibition in test [7] was -3.78%; in [8], -5.18%; in test [9], 0.28%; in test [10], 1.43%; in [11], 0.32%; in [12], -1.47%. Besides, the inhibition in [13] was 1.41%; in [14], -2.04%; in test [15], -1.81%; in [16], -3.48%; in test [17], 0.84%; in test [18], -3.02%. In addition, the inhibition in test [19] is 2.43%; in test [20], -1.74%.
As for `[O-][S+]1CCN(Cc2ccc(-c3ccc4ncnc(Nc5ccc(OCc6ccccc6)c(Cl)c5)c4c3)o2)CC1`, the inhibition in [1] was 4.1%; in test [2] it was 1.31%; in test [3] it was 1.62%; in [4], -2.69%; in test [5] it was 1.21%; in [6], 0.85%. Besides, the inhibition is 3.74% in test [7]; -0.22% in test [8]; 3.23% in test [9]; -0.05% in test [10]; -0.87% in test [11]; -0.44% in [12]. Moreover, the inhibition in test [13] is 8.63%; in test [14], -0.09%; in [15] it was 1.05%; in test [16] it was 5.36%; in test [17], 2.27%; in test [18], 0.74%. Moreover, the inhibition is -0.57% in test [19] and 0.39% in test [20].
`COc1cc(/C=N/Nc2ncnc3c2cnn3C(C)C)ccc1O`: the inhibition was 7.03% in [1]; 1.26% in test [2]; 5.37% in test [3]; -0.65% in test [4]; 2.77% in test [5]; 1.99% in test [6]. Besides, the inhibition in [7] is 7.97%; in test [8], 1.62%; in [9], 7.76%; in test [10], -8.41%; in [11], 1.4%; in test [12], 9.02%. In addition, the inhibition in test [13] is 40.4%; in test [14], -0.74%; in [15] it was 3.88%; in test [16], 2.52%; in test [17], 22.7%; in test [18], -2.61%. Further, the inhibition is 4.77% in test [19] and 4.41% in [20].
As for `CCn1c(-c2nonc2N)nc2ccc(F)cc21`, the inhibition in [1] amounted to 7.92%; in [2], 2.98%; in test [3], 2.83%; in test [4], 3.73%; in test [5] it was 10.2%; in test [6], 5.98%. Moreover, the inhibition is 4.55% in test [7]; 7.35% in [8]; 5.83% in test [9]; 2.81% in [10]; 2.77% in test [11]; 4.5% in test [12]. Further, the inhibition in [13] was 1.73%; in [14], 3.79%; in [15], 2.76%; in test [16], 2.66%; in test [17] it was 2.44%; in [18], -1.29%. The inhibition in test [19] was -4.18%; in test [20], 3.03%.
For `CCOc1nccc2c1nc(-c1nonc1N)n2CC`, the inhibition was determined as 6.51% in [1]; 2.51% in [2]; 2.14% in test [3]; 4.54% in [4]; 7.51% in test [5]; 3.59% in test [6]. Also, the inhibition is 10.6% in test [7]; 5% in test [8]; 10.9% in test [9]; 2.6% in [10]; 4.2% in [11]; 6.66% in test [12]. Further, the inhibition in test [13] is 5.06%; in test [14] it was 2.14%; in test [15], 2.02%; in [16] it was 0.14%; in test [17], 1.3%; in test [18], -2.2%. Further, the inhibition in test [19] came out at 1.21%; in test [20] it was 3.25%.
`CN(C)c1cc2c(Nc3ccc4c(cnn4Cc4ccccc4)c3)ncnc2cn1`: the inhibition in test [1] worked out at 7.22%; in test [2] it was 2.58%; in test [3] it was 3.25%; in test [4], 2.28%; in test [5], 4.22%; in test [6], 2.03%. Moreover, the inhibition in test [7] amounted to 2.51%; in test [8] it was 4.39%; in test [9] it was 4.14%; in [10], 0.85%; in test [11], 7.89%; in test [12], 9.23%. Besides, the inhibition was 33.2% in [13]; 1.1% in test [14]; 1.36% in [15]; 1.97% in test [16]; 1.77% in test [17]; 0.4% in [18]. Moreover, the inhibition in test [19] was -5.95%; in [20], 0.23%.
